Here are results for 13 molecules from ChEMBL document CHEMBL1961873, “Compounds: GSK PKIS; Assays: Nanosyn kinase panel” (2012).

Test [1] concerns the target Casein kinase I isoform gamma-2 (Homo sapiens) (UniProt P78368). The note with it: at 1 µM.
In test [2] the target is Casein kinase I isoform gamma-3 (Homo sapiens) (UniProt Q9Y6M4). The conditions noted are these: at 0.1 µM.
The target is the same in test [3]. The note with it: at 1 µM.
Test [4] has as its target Cyclin-dependent kinase 1 (Homo sapiens) (UniProt P06493). The conditions noted are these: at 0.1 µM.
Test [5] has the same target. The note with it: at 1 µM.
In test [6] the target is Cyclin-dependent kinase 2 (Homo sapiens) (UniProt P24941). The note with it: at 0.1 µM.
Test [7] has the same target. The conditions noted are these: at 1 µM.
The target is the same in test [8]. The note with it: at 0.1 µM. The source holds these as a separate data set.
For test [9] the target is unchanged. The note with it: at 1 µM. The source holds these as a separate data set.
In test [10] the target is T1, CDK3/Cyclin E (Homo sapiens) (UniProt P24864+Q00526). The conditions noted are these: at 0.1 µM.
Test [11] has as its target T1, CDK3/Cyclin E (Homo sapiens). The conditions noted are these: at 1 µM.
The target of test [12] is Cyclin-dependent kinase 4 (Homo sapiens) (UniProt P11802). The note with it: at 0.1 µM.
Test [13] shares this target. The conditions noted are these: at 1 µM.
The target in test [14] is Cyclin-dependent kinase 5 (Homo sapiens) (UniProt Q00535). The conditions noted are these: at 0.1 µM.
Test [15] has the same target. The note with it: at 1 µM.
Test [16] has as its target Cyclin-dependent kinase 6 (Homo sapiens) (UniProt Q00534). The conditions noted are these: at 0.1 µM.
The target is the same in test [17]. The note with it: at 1 µM.
Test [18] deals with Dual specificity protein kinase CLK2 (Homo sapiens) (UniProt P49760). The conditions noted are these: at 0.1 µM.
Test [19] shares this target. The note with it: at 1 µM.
Test [20] deals with Dual specificity protein kinase CLK3 (Homo sapiens) (UniProt P49761). The conditions noted are these: at 0.1 µM.
Sequence of Dual specificity protein kinase CLK3 (Homo sapiens) (P49761 whole entry, looked up): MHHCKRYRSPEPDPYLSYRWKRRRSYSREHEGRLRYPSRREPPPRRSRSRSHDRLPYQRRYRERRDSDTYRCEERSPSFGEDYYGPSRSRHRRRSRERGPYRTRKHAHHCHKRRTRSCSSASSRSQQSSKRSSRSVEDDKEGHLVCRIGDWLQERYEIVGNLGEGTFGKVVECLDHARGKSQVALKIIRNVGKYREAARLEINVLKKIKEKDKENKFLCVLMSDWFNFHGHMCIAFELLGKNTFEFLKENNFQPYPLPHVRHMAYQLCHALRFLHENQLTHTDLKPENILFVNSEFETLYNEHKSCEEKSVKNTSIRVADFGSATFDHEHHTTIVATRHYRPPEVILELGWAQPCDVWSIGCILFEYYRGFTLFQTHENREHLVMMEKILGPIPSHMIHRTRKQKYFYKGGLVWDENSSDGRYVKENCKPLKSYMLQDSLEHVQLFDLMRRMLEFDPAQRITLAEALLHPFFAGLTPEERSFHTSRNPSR

Sequence of Cyclin-dependent kinase 1 (Homo sapiens) (P06493 whole entry, looked up): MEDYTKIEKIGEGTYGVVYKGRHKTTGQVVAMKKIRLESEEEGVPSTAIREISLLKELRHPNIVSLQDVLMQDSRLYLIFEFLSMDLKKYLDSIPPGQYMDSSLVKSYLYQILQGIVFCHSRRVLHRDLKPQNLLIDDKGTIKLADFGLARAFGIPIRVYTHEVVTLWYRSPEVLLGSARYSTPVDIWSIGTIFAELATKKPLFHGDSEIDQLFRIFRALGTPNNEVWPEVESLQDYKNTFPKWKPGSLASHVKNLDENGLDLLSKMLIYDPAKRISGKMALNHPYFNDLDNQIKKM
Sequence of Casein kinase I isoform gamma-2 (Homo sapiens) (P78368 whole entry, looked up, canonical isoform): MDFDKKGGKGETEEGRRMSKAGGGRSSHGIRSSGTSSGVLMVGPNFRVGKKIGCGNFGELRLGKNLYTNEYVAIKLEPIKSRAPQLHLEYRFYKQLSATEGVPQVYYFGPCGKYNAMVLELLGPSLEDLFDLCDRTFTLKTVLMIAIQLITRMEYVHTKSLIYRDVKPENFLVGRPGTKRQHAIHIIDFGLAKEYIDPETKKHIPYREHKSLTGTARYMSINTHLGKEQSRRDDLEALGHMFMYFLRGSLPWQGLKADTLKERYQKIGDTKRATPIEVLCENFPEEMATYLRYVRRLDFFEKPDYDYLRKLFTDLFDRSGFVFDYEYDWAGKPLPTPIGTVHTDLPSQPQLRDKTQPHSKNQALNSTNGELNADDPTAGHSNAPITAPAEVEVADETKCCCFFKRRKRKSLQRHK
Sequence of Dual specificity protein kinase CLK2 (Homo sapiens) (P49760 whole entry, looked up): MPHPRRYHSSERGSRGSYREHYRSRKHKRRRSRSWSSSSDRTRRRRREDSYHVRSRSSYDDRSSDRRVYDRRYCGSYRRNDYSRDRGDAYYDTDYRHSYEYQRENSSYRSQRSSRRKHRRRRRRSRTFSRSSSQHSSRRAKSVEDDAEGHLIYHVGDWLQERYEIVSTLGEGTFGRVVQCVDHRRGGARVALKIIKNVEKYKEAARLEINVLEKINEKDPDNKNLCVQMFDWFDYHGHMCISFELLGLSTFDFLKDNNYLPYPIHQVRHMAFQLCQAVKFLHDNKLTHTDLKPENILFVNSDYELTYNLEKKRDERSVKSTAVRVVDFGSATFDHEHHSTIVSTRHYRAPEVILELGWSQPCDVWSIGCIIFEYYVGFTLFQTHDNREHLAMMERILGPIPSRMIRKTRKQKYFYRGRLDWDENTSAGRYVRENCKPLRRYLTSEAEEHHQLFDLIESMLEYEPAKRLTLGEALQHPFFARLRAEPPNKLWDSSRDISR
Sequence of Cyclin-dependent kinase 4 (Homo sapiens) (P11802 whole entry): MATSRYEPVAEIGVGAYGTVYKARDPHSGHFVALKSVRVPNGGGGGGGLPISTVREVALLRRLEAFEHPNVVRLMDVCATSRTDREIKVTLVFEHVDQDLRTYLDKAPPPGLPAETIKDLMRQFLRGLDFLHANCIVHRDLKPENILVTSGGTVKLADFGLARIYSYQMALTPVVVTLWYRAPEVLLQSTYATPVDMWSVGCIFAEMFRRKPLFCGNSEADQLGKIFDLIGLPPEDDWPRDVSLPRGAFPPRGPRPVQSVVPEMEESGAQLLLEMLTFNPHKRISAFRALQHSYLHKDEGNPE
Sequence of Cyclin-dependent kinase 5 (Homo sapiens) (Q00535 whole entry, looked up): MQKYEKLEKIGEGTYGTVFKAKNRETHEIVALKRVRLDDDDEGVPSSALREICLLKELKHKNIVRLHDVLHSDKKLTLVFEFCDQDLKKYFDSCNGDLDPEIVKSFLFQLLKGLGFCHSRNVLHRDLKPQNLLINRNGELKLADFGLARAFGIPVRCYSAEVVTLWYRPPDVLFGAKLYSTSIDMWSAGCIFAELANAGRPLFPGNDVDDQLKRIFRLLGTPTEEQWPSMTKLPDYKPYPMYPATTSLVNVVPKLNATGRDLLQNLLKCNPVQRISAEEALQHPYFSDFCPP
Sequence of Casein kinase I isoform gamma-3 (Homo sapiens) (Q9Y6M4 whole entry, looked up, canonical isoform): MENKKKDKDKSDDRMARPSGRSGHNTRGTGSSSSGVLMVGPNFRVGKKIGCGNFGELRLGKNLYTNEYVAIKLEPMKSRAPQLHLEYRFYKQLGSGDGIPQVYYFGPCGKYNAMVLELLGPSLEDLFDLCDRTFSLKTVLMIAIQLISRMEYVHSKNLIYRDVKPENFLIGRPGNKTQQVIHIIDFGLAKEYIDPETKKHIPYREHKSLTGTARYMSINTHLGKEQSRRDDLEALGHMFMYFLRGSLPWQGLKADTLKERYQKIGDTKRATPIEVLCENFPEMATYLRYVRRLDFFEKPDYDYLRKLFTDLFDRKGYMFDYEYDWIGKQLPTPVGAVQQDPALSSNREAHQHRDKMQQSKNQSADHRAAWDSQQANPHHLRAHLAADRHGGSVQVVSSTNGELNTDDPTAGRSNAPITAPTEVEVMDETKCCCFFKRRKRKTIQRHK
Sequence of Cyclin-dependent kinase 6 (Homo sapiens) (Q00534 whole entry): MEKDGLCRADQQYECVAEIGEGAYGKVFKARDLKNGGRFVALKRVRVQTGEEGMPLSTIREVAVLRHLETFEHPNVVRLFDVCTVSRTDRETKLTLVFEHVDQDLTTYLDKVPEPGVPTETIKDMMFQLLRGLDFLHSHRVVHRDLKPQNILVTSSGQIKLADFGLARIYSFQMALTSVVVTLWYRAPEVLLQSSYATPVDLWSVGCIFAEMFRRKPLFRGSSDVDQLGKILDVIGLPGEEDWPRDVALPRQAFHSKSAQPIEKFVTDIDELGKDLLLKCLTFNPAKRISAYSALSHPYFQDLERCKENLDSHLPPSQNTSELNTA
T1 sequence (P24864 whole entry, looked up): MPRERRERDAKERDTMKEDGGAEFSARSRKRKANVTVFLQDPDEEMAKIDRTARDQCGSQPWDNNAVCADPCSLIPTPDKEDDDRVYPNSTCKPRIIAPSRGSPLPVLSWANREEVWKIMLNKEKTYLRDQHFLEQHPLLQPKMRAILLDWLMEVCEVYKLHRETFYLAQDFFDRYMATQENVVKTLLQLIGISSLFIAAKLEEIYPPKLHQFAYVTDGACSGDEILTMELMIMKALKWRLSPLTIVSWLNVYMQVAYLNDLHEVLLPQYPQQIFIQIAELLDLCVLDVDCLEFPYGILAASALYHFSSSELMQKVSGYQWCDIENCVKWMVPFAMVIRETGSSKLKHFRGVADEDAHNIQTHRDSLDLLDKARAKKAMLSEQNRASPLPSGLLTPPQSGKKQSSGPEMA
T1 sequence (Q00526 whole entry, looked up): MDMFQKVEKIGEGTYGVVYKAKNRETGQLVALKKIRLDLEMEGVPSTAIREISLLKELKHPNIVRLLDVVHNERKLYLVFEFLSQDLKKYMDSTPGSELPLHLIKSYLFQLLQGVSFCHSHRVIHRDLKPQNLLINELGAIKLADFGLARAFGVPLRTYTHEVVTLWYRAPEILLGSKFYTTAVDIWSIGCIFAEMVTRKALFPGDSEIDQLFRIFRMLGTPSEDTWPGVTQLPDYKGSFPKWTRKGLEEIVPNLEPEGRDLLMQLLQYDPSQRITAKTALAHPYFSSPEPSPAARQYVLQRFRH

As usually defined, the inhibition is the change of the read-out against control, counted positive when it falls. In the case of `CN1CCC(n2cnc(-c3ccc(F)cc3)c2-c2ccnc(Nc3ccccc3)n2)CC1`, the inhibition in test [1] was determined as 35.2%; in test [2], 12.4%; in test [3] it was 61.7%; in test [4] it was 0.37%; in test [5] it was 2.52%; in test [6], 0.89%. Also, the inhibition in test [7] was -0.3%; in [8], 1.14%; in test [9] it was 2.14%; in test [10], 2.38%; in test [11], -2.19%; in test [12] it was 1.36%. Besides, the inhibition in test [13] was determined as 2.55%; in test [14] it was 0.25%; in [15], 1%; in test [16] it was 3.89%; in test [17], 0.2%; in test [18], 1.64%. Moreover, the inhibition in [19] is 1.56%; in test [20] it was 0.75%.

As to `COC(=O)Nc1nc2ccc(Oc3ccc(NC(=O)Nc4cccc(Cl)c4)cc3)cc2[nH]1`, the inhibition in [1] is 1.64%; in [2] it was 0.53%; in [3] it was 1.25%; in test [4], -0.02%; in test [5], 0%; in test [6], -0.3%. In addition, the inhibition was -1.22% in test [7]; 1.4% in test [8]; 0.48% in [9]; 1.02% in test [10]; -0.43% in test [11]; 0.18% in [12]. The inhibition was 0.01% in test [13]; 0.3% in [14]; -0.49% in test [15]; -0.37% in [16]; 3.51% in [17]; -1.9% in test [18]. Further, the inhibition in test [19] was -1.67%; in test [20] it was 0.01%.

As to `CCCN1CCC(c2ccc(Nc3nc(Nc4cc(F)ccc4C(N)=O)c4cc[nH]c4n3)c(OC)c2)CC1`, the inhibition came out at 72.7% in test [1]; 35.4% in test [2]; 79.8% in test [3]; 1.73% in [4]; 6.31% in [5]; 1.78% in [6]. Besides, the inhibition in [7] is 0.94%; in test [8] it was 7.06%; in test [9], 11.8%; in [10], 4.1%; in test [11] it was -1.93%; in test [12], 7.7%. Further, the inhibition in test [13] was determined as 25.7%; in [14], 2.09%; in test [15], 6.47%; in [16], 4.48%; in test [17] it was 17.9%; in [18], 59.1%. The inhibition was determined as 93.8% in test [19] and 3.2% in test [20].

Turning to `COc1ccc2[nH]c3c4[nH]c5ccc(OC)cc5c4c4c(c3c2c1)C(=O)NC4=O`, the inhibition in [1] was found to be 3.1%; in [2], 4.06%; in [3], 5%; in test [4], 0.17%; in test [5] it was 3.22%; in test [6], 1.85%. In addition, the inhibition in test [7] worked out at 3%; in test [8], 3.64%; in [9] it was 4.91%; in [10] it was 2.31%; in [11], 6.02%; in test [12], 2.56%. In addition, the inhibition worked out at 7.55% in test [13]; 1.11% in test [14]; 2.57% in test [15]; 2.91% in test [16]; 3.6% in [17]; 5.12% in test [18]. Besides, the inhibition was 20.3% in [19] and 2.17% in [20].

Consider `Nc1nc(-c2ccc(F)cc2)c(-c2ccc3ncccc3n2)s1`, for which the inhibition in test [1] is 8.8%; in test [2] it was 4.7%; in test [3], 16.9%; in test [4], 3.94%; in [5] it was 8.07%; in [6], 3.61%. The inhibition in [7] is 0.25%; in test [8], 6.09%; in [9] it was 10.7%; in test [10], 3.73%; in test [11], 1.75%; in test [12], 6.95%. Moreover, the inhibition in test [13] is 9.34%; in test [14], 4.02%; in [15] it was 7.28%; in test [16] it was 4.34%; in test [17] it was 7.53%; in test [18], 2.98%. Also, the results for the inhibition in test [19] and in test [20] were 8.8% and 3.31%, respectively.

For the molecule `COc1ccc(-c2cc(-c3c[nH]nc3-c3ccccn3)ccn2)cc1`, the inhibition in [1] was determined as 5.19%; in [2], 3.68%; in test [3], 6.59%; in test [4] it was 0.11%; in test [5] it was 1.79%; in [6] it was 1.84%. Moreover, the inhibition in test [7] worked out at 7.74%; in test [8] it was 4.73%; in test [9] it was 5.82%; in test [10], 2.59%; in [11] it was 0.46%; in test [12] it was 2.18%. In addition, the inhibition in [13] is 1.82%; in [14], 1.02%; in test [15] it was 1.41%; in test [16] it was 4.13%; in test [17] it was -0.9%; in [18], 0.77%. Moreover, the inhibition in [19] was determined as 0.26%; in test [20], 3.07%.

Take `COC(=O)c1sc(-n2cnc3cc(OC)c(OC)cc32)cc1OCc1ccccc1C(F)(F)F`: the inhibition in test [1] was 4.73%; in [2], 3.9%; in test [3], 2.94%; in [4], -0.15%; in test [5], 1.15%; in [6] it was 1.51%. Besides, the inhibition in test [7] was 3.81%; in [8], 4.73%; in [9], 8.33%; in [10], 3.47%; in test [11] it was -1.85%; in [12], 2.28%. The inhibition is 3.18% in test [13]; 1.35% in test [14]; 2.46% in [15]; -2.2% in test [16]; 5.15% in test [17]; 1.6% in test [18]. Further, the inhibition in [19] was determined as 2.65%; in test [20], 0.11%.

As to `COc1cc(N2CCN(C(C)C)CC2)ccc1Nc1nc(Nc2ccc(F)cc2C(N)=O)c2cc[nH]c2n1`, the inhibition is 40.8% in test [1]; 14.7% in test [2]; 59% in test [3]; 1.39% in [4]; 1.85% in [5]; 2.71% in [6]. In addition, the inhibition in test [7] was 0.03%; in test [8] it was 0.79%; in test [9], 0.42%; in test [10], -2.54%; in [11] it was 0.34%; in [12], 1.59%. Moreover, the inhibition in [13] is 5.82%; in [14], 0.74%; in [15], 0.58%; in [16], -2.83%; in test [17], 2.77%; in test [18], 37.3%. Further, the inhibition was 88.4% in test [19] and 1.64% in test [20].

Turning to `COc1ccc(CNC(=O)c2ccc(-c3cc(-c4nnc(C)o4)ccc3C)cc2)cc1`, the inhibition is 0.62% in test [1]; 0.01% in test [2]; 0.83% in [3]; 1.08% in test [4]; 1.37% in [5]; -2.09% in test [6]. In addition, the inhibition in test [7] was -1.7%; in test [8], 1.68%; in [9], 3.08%; in test [10], 3.23%; in [11] it was -1.03%; in test [12], 1.82%. Besides, the inhibition in test [13] is 2.19%; in test [14], 1.52%; in [15], 1.19%; in [16], -1.69%; in [17] it was -2.05%; in test [18] it was 0.99%. The inhibition in test [19] came out at 2.3%; in test [20], 2.46%.

With `FC(F)(F)c1cccc(-c2nn3ncccc3c2-c2ccnc(Nc3ccc4c(c3)OCCO4)n2)c1`, the inhibition in [1] amounted to 3.28%; in test [2], 1.54%; in [3] it was 4.56%; in [4], 1.58%; in test [5], 3.23%; in [6], 1.29%. Further, the inhibition in test [7] was 0.77%; in test [8], 4.14%; in test [9], 4.5%; in test [10], 1.7%; in [11], -0.03%; in test [12], 2.66%. Also, the inhibition in test [13] was 4.56%; in test [14] it was 1.65%; in test [15], 2.11%; in [16] it was -1.79%; in test [17], 2.39%; in test [18], 1.11%. Also, the inhibition in [19] was determined as 0.64%; in test [20], 0.73%.

As to `Fc1ccc(-c2cc(-c3c[nH]nc3-c3ccccn3)ccn2)cc1`, the inhibition in test [1] was 6.19%; in test [2], 4.09%; in test [3], 6.73%; in test [4], 0.86%; in [5] it was -0.63%; in [6] it was 2.51%. Further, the inhibition is 5.92% in test [7]; 2.72% in test [8]; 3.29% in test [9]; 2.03% in test [10]; -1.83% in [11]; 1.98% in [12]. In addition, the inhibition in test [13] is 1.18%; in test [14], -0.24%; in test [15], -1.54%; in [16], -0.57%; in test [17] it was 2.29%; in test [18], 2.53%. Further, the results for the inhibition in test [19] and in [20] were 2.71% and 1.32%, respectively.

Turning to `Cc1cccc(Nc2ncc(-c3ccccc3)o2)c1`, the inhibition stood at 3.38% in test [1]; 2.18% in test [2]; 2.99% in test [3]; 3.39% in test [4]; 5.05% in test [5]; 4.32% in [6]. Further, the inhibition in [7] was 8.62%; in test [8] it was 1.61%; in test [9], 9.01%; in test [10], -0.22%; in [11], 4.71%; in [12], 1.95%. Moreover, the inhibition in [13] is 5.69%; in [14] it was 1.51%; in test [15], 7.89%; in test [16], -1.21%; in test [17], 11.3%; in test [18], 1.65%. In addition, the inhibition worked out at 4.78% in [19] and 1.1% in [20].

Regarding `CCOc1ccc2c(-c3ccnc(Nc4cccc(C(F)(F)F)c4)n3)cnn2n1`, the inhibition is 3.07% in [1]; 1.18% in [2]; 1.86% in [3]; 0.34% in test [4]; 6.63% in test [5]; 1.78% in [6]. Also, the inhibition in test [7] turned out to be 8.89%; in test [8] it was 3.35%; in [9], 14.1%; in test [10], 2.12%; in test [11], 1.6%; in test [12], 1.35%. Besides, the inhibition in test [13] is 2.43%; in test [14] it was 0.66%; in test [15], 3.67%; in test [16] it was -0.78%; in [17], 1.85%; in [18] it was 24.2%. The figures for the inhibition in [19] and in test [20] were 94.3% and 0.68%, respectively.
